Measurements as given in PubChem BioAssay (Tox21).
Several values for one entry are separate records, joined by “and”; a condition that tells them apart may be missing. Identical values can stand only once. Records with an inconclusive call do not appear. Entries that show only a call come without a potency. Activity calls are given as the source filed them. Unless noted, calls come from the whole dose curve; as a rule, active = well fitted curve in the direction sought with a large enough effect in the repeat runs; inconclusive = weak or mixed curves; inactive = no such curve, though single readings can be large; an effect the other way counts as inactive or inconclusive.

What was measured:
[1] = qHTS assay to identify small molecule agonists of H2AX - cell viability counter screen (AID 1224847; calls by dose curve; note: nearly all actives have a fitted effect of over 30% in size; note: potency is the fitted concentration of half-maximal effect)
Method in brief: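 Compounds tested at 15 concentrations were incubated 3 hr at 37C with wild-type CHO-K1 cells; cellular ATP-based luminescence (CellTiter-Glo) indicated viability.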

[2] = qHTS RealTime-Glo MT Cell Viability Assay in HepG2 cells - 24 hour (AID 1224867); note: nearly all actives have a fitted effect of over 50% in size
Method in brief: (§1)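 HepG2 cells were seeded at 600 cells/well together with NanoLuc luciferase and a cell-permeant prosubstrate, preincubated 5 h at 37 C/5% CO2, then pin-dosed with compounds in DMSO. Nonlytic luminescence from viable cells was read at each time point.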

[3] = qHTS RealTime-Glo MT Cell Viability Assay in HEK293 cells - 32 hour (AID 1224868); note: nearly all actives have a fitted effect of over 50% in size; note: potency is the fitted concentration of half-maximal effect
Method in brief: (§2)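 HEK293 cells were seeded at 600 cells/well together with NanoLuc luciferase and cell-permeant prosubstrate, preincubated 5 h at 37 C/5% CO2, then given compound in DMSO by pintool. Luminescence from viable-cell prosubstrate reduction was read repeatedly over 40 h.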

[4] = A CellTox Green Cytotoxicity Assay to monitor cytotoxicity in HEK293 cells - 0 hour (AID 1224869); note: nearly all actives have a fitted effect of over 50% in size
Method in brief: (§3)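 Fluorescence from a DNA-binding dye excluded by viable cells was measured repeatedly in the same HEK293 wells (600 cells/well) during continuous compound exposure at 37 C. Each assay gives one read point: 0, 8, 16, 24, 32 or 40 h.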

[5] = A CellTox Green Cytotoxicity Assay to monitor cytotoxicity in HEK293 cells - 40 hour (AID 1224871); note: nearly all actives have a fitted effect of over 45% in size
Method in brief: as §3

[6] = qHTS RealTime-Glo MT Cell Viability Assay in HEK293 cells - 16 hour (AID 1224872); note: nearly all actives have a fitted effect of over 50% in size; note: potency is the fitted concentration of half-maximal effect
Method in brief: as §2

[7] = qHTS RealTime-Glo MT Cell Viability Assay in HepG2 cells - 8 hour (AID 1224873); note: nearly all actives have a fitted effect of over 55% in size
Method in brief: (§4)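 HepG2 cells (600/well) mixed with RealTime-Glo MT reagent, settled 5 h at 37 C/5% CO2 before compound addition. Nonlytic NanoLuc luminescence from viable-cell prosubstrate reduction read repeatedly during 40 h treatment at 37 C.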

[8] = A CellTox Green Cytotoxicity Assay to monitor cytotoxicity in HEK293 cells - 24 hour (AID 1224875); note: series mostly up to about 77 µM; nearly all actives have a fitted effect of over 45% in size
Method in brief: as §3

[9] = A CellTox Green Cytotoxicity Assay to monitor cytotoxicity in HepG2 cells - 16 hour (AID 1224876); note: nearly all actives have a fitted effect of over 45% in size
Method in brief: (§5)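 Real-time cytotoxicity: fluorescence of a cell-impermeant cyanine dye binding DNA of dead HepG2 cells, measured repeatedly (0–40 h) during compound exposure at 37 C. Cells seeded 600/well with reagent, dosed after 5 h.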

[10] = qHTS RealTime-Glo MT Cell Viability Assay in HepG2 cells - 32 hour (AID 1224877); note: nearly all actives have a fitted effect of over 55% in size
Method in brief: as §1

[11] = A CellTox Green Cytotoxicity Assay to monitor cytotoxicity in HepG2 cells - 24 hour (AID 1224878); note: nearly all actives have a fitted effect of over 45% in size
Method in brief: as §5

[12] = A CellTox Green Cytotoxicity Assay to monitor cytotoxicity in HepG2 cells - 40 hour (AID 1224879); note: nearly all actives have a fitted effect of over 40% in size
Method in brief: as §5

[13] = qHTS RealTime-Glo MT Cell Viability Assay in HEK293 cells - 0 hour (AID 1224880)
Method in brief: (§6)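 Luminescence, which tracks viable cell number through reduction of the prosubstrate to a NanoLuc substrate, was read over continuous 37 C culture. Cells (600/well) were premixed with reagent and rested 5 h before 23 nL of compound in DMSO was pinned.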

[14] = A CellTox Green Cytotoxicity Assay to monitor cytotoxicity in HepG2 cells - 0 hour (AID 1224882); note: nearly all actives have a fitted effect of over 35% in size
Method in brief: as §5

[15] = A CellTox Green Cytotoxicity Assay to monitor cytotoxicity in HepG2 cells - 32 hour (AID 1224883); note: nearly all actives have a fitted effect of over 50% in size
Method in brief: as §5

[16] = A CellTox Green Cytotoxicity Assay to monitor cytotoxicity in HEK293 cells - 8 hour (AID 1224884); note: nearly all actives have a fitted effect of over 35% in size
Method in brief: as §3

[17] = qHTS RealTime-Glo MT Cell Viability Assay in HEK293 cells - 40 hour (AID 1224874); conditions: RealTime-Glo luminescence; max response: active compounds read low; note: nearly all actives have a fitted effect of over 50% in size; note: potency is the fitted concentration of half-maximal effect
Method in brief: as §6

[18] = qHTS RealTime-Glo MT Cell Viability Assay in HepG2 cells - 40 hour (AID 1224870); note: nearly all actives have a fitted effect of over 50% in size
Method in brief: as §4

[19] = A CellTox Green Cytotoxicity Assay to monitor cytotoxicity in HEK293 cells - 32 hour (AID 1224881); note: nearly all actives have a fitted effect of over 40% in size
Method in brief: as §3

Structure (SMILES)	Potency [1]	outcome [2]	Potency [3]	outcome [4]	Potency [5]	Potency [6]	outcome [7]	Potency [8]	Potency [9]	outcome [10]	Potency [11]	Potency [12]	Potency [13]	outcome [14]	Potency [15]	outcome [16]	Potency [17]	outcome [18]	max response [17]	Potency [19]
O=c1[nH]c(=O)n([C@H]2C[C@H](O)[C@@H](CO)O2)cc1Br	inactive	inactive	inactive	inactive	inactive	inactive	inactive	inactive	inactive	inactive	inactive	inactive	inactive	inactive	inactive	inactive	–	–	–	–
C=C(C)C(=O)Nc1ccc(Cl)c(Cl)c1	102 µM (active)	inactive	19.7 µM (active) and 21.8 µM (active)	inactive	inactive	22.1 µM (active) and 21.8 µM (active)	–	inactive	–	inactive	inactive	inactive	inactive	inactive	inactive	inactive	19.7 µM (active) and 24.4 µM (active)	–	–	–
CCCCCC(N)=O	inactive	inactive	inactive	inactive	inactive	inactive	–	inactive	–	inactive	inactive	inactive	inactive	inactive	inactive	inactive	–	inactive	0.824% (inactive) and 2.09% (inactive)	inactive
CCCC(C)=O	inactive	inactive	inactive	inactive	inactive	inactive	inactive	inactive	inactive	inactive	inactive	inactive	inactive	inactive	inactive	inactive	–	–	–	–
COc1ccc(Cl)cc1C(=O)NCCc1ccc(S(=O)(=O)NC(=O)NC2CCCCC2)cc1	inactive	inactive	inactive	inactive	inactive	inactive	–	inactive	inactive	inactive	inactive	inactive	–	inactive	inactive	inactive	–	–	–	–
O=C(O)c1cc(O)c(O)c(O)c1	inactive	inactive	inactive	inactive	inactive	inactive	–	inactive	inactive	inactive	inactive	inactive	inactive	inactive	inactive	inactive	–	–	–	inactive
CCCCCCCCCCCCCCO	inactive	inactive	inactive	inactive	inactive	inactive	–	inactive	–	inactive	inactive	inactive	inactive	inactive	inactive	inactive	–	inactive	–	–
CC(=O)Nc1cccc(O)c1	inactive	inactive	inactive	inactive	inactive	inactive	–	inactive	inactive	inactive	inactive	inactive	inactive	inactive	inactive	inactive	–	inactive	–	–
Cc1ccc(S(N)(=O)=O)cc1	inactive	inactive	inactive	inactive	inactive	inactive	–	inactive	inactive	inactive	inactive	inactive	inactive	inactive	inactive	inactive	–	–	–	inactive
O=C(O)[C@H](O)[C@@H](O)[C@H](O)[C@H](O)CO	inactive	inactive	inactive	–	–	inactive	inactive	–	inactive	inactive	inactive	inactive	inactive	inactive	inactive	–	–	inactive	-0.628% (inactive) and 0.139% (inactive)	–
O=C1CCC(N2C(=O)c3ccccc3C2=O)C(=O)N1 (configuration not stated)	inactive	inactive	inactive	inactive	inactive	inactive	inactive	inactive	–	inactive	inactive	inactive	inactive	inactive	inactive	inactive	–	–	7.18% (inactive) and -6.83% (inactive)	inactive
